This passage reports composite z-score and z-score results from PubChem BioAssay.

The subject of test [1] is Plasmodium falciparum Sir2 (PF13_0152, Sir2A). Kind of test: Plasmodium falciparum Sir2A binding compounds – biochemical, small-molecule microarray, 635 nm fluorescence, primary screen (AID 1098).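 Also: score merges spot fluorescence intensity with its signal-to-noise ratio.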 The conditions noted are these: fluorescence 635 nm, higher = more signal.
The nature of test [2]: probe aDKK1 binding to arrayed compounds – biochemical, biotinylated probe, 635/667 nm fluorescence, primary screen (AID 1099).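 Also: score merges 667nm spot fluorescence with signal to noise across triplicate slides.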 The conditions noted are these: small-molecule microarray, higher = more signal.
A short description of test [3]: probe aCHRDL2 binding to arrayed compounds – biochemical, biotinylated probe, 635/667 nm fluorescence, primary screen (AID 1100). The note with it: small-molecule microarray, higher = more signal.
Test [4] can be described thus: change in splice reporter luminescence, either direction, cell-based, HEK293, spliceosome inhibition project, primary screen (AID 1101).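 Also: HEK293 cells carrying a splicing-competent luciferase reporter gene; test concentration not given here.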 The conditions noted are these: HEK293 splicing luciferase reporter, 24 h, higher = more signal, called active from +8 up or from −8 down.
In test [5] the target is Fibroblast growth factor 10 (Homo sapiens) (UniProt O15520). In words: compounds binding fibroblast growth factor 10 – biochemical, small-molecule microarray, 635 nm fluorescence, primary screen (AID 1102). The conditions noted are these: FGF10 binding, fluorescence 635 nm, higher = more signal.
Test [6] has as its system glycogen synthase kinase-3 (GSK3A per assay name; protocol says GSK3B). In words: compounds binding glycogen synthase kinase-3 – biochemical, small-molecule microarray, 635 nm fluorescence, GSK3A, primary screen (AID 1103). Also: the record names both GSK3A and GSK3B. The note with it: fluorescence 635 nm, higher = more signal.
Test [7] has as its target Epidermal growth factor receptor (Homo sapiens) (UniProt P00533). In words: compounds binding epidermal growth factor receptor – biochemical, small-molecule microarray, 635 nm fluorescence, primary screen (AID 1104).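 Also: score merges 667 nm emission intensity with spot signal to noise over triplicate slides.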 The conditions noted are these: EGFR binding, higher = more signal.
The target in test [8] is Follistatin-related protein 3 (Homo sapiens) (UniProt O95633). Kind of test: compounds binding follistatin-related protein 3 – biochemical, small-molecule microarray, 635 nm fluorescence, primary screen (AID 1105).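 Also: score merges emission near 667 nm and signal to noise per printed spot across three slides.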 The conditions noted are these: FSTL3 binding, higher = more signal.
For test [9], the target named is Dickkopf-related protein 1 (Homo sapiens) (UniProt O94907). Kind of test: small molecules binding DKK1 protein – biochemical, small-molecule microarray, 635 nm fluorescence scan, primary screen (AID 1106).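 Also: score merges emission near 667 nm with signal to noise over three replicate slides.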 The conditions noted are these: higher = more signal.
Test [10] relates to Inhibin beta A chain (activin A). In words: small molecules binding activin A – biochemical, small-molecule microarray, 635 nm fluorescence scan, primary screen (AID 1107).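 Also: mouse activin A protein probed at 4.33 µg/mL on printed slides; score merges bound-protein fluorescence near 667 nm with spot signal-to-noise.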 The note with it: INHBA, higher = more signal.
Test [11] deals with Human papillomavirus type 1a protein E7 (residues 44-93). Kind of test: small molecules binding HPV E7 44-93 – biochemical, small-molecule microarray, residues 44-93, 635 nm fluorescence, primary screen (AID 1108).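 Also: E7 fragment applied at 1 µg/mL in TBST for 1 h at 4 C; score combines spot fluorescence with its signal to noise ratio.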 The conditions noted are these: fluorescence 635 nm, higher = more signal.
Test [12] is described as follows: hepatitis C replication reporter changes, two-sided – Huh7 cells, luciferase reporter, HCV replication inhibitor project, primary screen (AID 1109).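 Also: huh7 hepatoma cells harbouring a luciferase neomycin HCV replicon reporter; luciferase luminescence as measure of HCV replicon replication; test concentration not given here.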 The conditions noted are these: Huh7 HCV replicon luciferase reporter, 48 h; higher = more signal. In general terms: In a reporter assay the amount or activity of a reporter protein is the signal.
Test [13] addresses Left-right determination factor 2 (Homo sapiens) (UniProt O00292). In words: small molecules binding LEFTY2 protein – biochemical, small-molecule microarray, 635 nm fluorescence scan, primary screen (AID 1110). The note with it: higher = more signal.
The target in test [14] is Calmodulin-1 (Homo sapiens) (UniProt P0DP23). Kind of test: small molecules binding calmodulin-1 with EGTA – biochemical, small-molecule microarray, Cy5-labelled CALM1, profiling panel (AID 1111).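 Also: labelled calmodulin applied in Tris saline Tween buffer holding calcium plus EGTA and DTT.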 The conditions noted are these: Cy5-CALM1 binding fluorescence, higher = more signal.
The target is the same in test [15]. Kind of test: small molecules binding Ca-loaded calmodulin-1 – biochemical, small-molecule microarray, Cy5-labelled CALM1, plus calcium, artefact control for SMM control-protein annotation, profiling panel (AID 1112).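 Also: score merges spot fluorescence with signal to noise from triplicate slides.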 The conditions noted are these: Cy5-CALM1 binding fluorescence, higher = more signal.
Test [16] can be described thus: probe aWnt5a binding to arrayed compounds – biochemical, biotinylated probe, 635/667 nm fluorescence, primary screen (AID 1113).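 Also: score merges 667 nm fluorescence intensity with signal-to-noise per printed feature.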 The conditions noted are these: small-molecule microarray, higher = more signal.
Test [17] in a line: probe aShh binding to arrayed compounds – biochemical, biotinylated probe, 635/667 nm fluorescence, primary screen (AID 1114).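 Also: probe is biotin-labelled aShh protein from a stem cell growth factor screen; measures binding of labelled protein to compounds printed on the slide; score merges feature fluorescence at 667 nm with signal-to-noise.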 The note with it: small-molecule microarray, higher = more signal.
The nature of test [18]: probe aNog binding to arrayed compounds – biochemical, biotinylated probe, 635/667 nm fluorescence, primary screen (AID 1115).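 Also: probe is biotinylated aNog protein used at 0.15 µg/mL for 1 h at 4 C; z-score combines 667 nm fluorescence of each spot with its signal to noise.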 The note with it: small-molecule microarray, higher = more signal.
In test [19] the target is Torsin-1A-interacting protein 1 (Homo sapiens) (UniProt Q5JTV8). In words: compound microarray binding of lysate hLAP1 – cell lysate, small-molecule microarray, COS7 lysate, 635/667 nm fluorescence, primary screen (AID 1116). The note with it: 635 nm fluorescence, higher = more signal.
Test [20] has as its target Alpha-bungarotoxin (Bungarus multicinctus) (UniProt P60615). In words: compounds binding labelled alpha-BTX control protein – biochemical, small-molecule microarray, Alexa647 label, 635/667 nm fluorescence, artefact control for SMM control protein annotation, profiling panel (AID 1117). The conditions noted are these: alpha-BTX-A647 binding fluorescence, higher = more signal.

Calls of active or inactive are those of the source.

Chain of Fibroblast growth factor 10 (Homo sapiens) (O15520 whole entry, looked up): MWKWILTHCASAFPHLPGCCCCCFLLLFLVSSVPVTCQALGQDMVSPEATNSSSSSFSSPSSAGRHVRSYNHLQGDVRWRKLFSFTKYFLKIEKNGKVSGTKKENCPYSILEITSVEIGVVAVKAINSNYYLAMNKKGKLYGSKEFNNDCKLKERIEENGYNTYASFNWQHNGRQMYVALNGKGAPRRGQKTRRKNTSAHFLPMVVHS
Chain of Torsin-1A-interacting protein 1 (Homo sapiens) (Q5JTV8 whole entry, looked up): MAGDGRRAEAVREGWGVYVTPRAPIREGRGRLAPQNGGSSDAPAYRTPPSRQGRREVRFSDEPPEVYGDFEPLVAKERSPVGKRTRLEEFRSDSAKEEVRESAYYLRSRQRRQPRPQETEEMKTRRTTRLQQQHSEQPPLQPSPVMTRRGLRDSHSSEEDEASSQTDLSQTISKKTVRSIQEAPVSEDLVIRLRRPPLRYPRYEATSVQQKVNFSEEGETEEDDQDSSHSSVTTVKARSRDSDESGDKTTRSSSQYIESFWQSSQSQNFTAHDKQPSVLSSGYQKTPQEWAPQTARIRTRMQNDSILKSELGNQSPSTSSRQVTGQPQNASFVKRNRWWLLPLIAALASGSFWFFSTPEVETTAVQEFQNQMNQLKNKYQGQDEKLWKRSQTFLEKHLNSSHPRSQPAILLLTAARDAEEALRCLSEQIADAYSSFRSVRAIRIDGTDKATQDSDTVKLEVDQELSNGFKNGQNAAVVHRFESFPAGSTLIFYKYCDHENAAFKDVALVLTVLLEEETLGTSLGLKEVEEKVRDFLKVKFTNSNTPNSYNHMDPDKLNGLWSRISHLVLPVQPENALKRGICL
Chain of Left-right determination factor 2 (Homo sapiens) (O00292 whole entry, looked up): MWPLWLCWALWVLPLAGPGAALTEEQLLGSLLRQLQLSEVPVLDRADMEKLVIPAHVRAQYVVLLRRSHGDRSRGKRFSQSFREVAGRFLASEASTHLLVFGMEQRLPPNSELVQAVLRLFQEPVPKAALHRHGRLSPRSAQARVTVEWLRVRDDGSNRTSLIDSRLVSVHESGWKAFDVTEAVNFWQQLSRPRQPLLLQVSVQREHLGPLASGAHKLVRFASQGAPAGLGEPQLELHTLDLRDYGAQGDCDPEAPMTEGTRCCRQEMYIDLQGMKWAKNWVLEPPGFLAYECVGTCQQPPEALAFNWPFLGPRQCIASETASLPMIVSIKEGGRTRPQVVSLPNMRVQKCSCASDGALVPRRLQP
Chain of Epidermal growth factor receptor (Homo sapiens) (P00533 whole entry, looked up): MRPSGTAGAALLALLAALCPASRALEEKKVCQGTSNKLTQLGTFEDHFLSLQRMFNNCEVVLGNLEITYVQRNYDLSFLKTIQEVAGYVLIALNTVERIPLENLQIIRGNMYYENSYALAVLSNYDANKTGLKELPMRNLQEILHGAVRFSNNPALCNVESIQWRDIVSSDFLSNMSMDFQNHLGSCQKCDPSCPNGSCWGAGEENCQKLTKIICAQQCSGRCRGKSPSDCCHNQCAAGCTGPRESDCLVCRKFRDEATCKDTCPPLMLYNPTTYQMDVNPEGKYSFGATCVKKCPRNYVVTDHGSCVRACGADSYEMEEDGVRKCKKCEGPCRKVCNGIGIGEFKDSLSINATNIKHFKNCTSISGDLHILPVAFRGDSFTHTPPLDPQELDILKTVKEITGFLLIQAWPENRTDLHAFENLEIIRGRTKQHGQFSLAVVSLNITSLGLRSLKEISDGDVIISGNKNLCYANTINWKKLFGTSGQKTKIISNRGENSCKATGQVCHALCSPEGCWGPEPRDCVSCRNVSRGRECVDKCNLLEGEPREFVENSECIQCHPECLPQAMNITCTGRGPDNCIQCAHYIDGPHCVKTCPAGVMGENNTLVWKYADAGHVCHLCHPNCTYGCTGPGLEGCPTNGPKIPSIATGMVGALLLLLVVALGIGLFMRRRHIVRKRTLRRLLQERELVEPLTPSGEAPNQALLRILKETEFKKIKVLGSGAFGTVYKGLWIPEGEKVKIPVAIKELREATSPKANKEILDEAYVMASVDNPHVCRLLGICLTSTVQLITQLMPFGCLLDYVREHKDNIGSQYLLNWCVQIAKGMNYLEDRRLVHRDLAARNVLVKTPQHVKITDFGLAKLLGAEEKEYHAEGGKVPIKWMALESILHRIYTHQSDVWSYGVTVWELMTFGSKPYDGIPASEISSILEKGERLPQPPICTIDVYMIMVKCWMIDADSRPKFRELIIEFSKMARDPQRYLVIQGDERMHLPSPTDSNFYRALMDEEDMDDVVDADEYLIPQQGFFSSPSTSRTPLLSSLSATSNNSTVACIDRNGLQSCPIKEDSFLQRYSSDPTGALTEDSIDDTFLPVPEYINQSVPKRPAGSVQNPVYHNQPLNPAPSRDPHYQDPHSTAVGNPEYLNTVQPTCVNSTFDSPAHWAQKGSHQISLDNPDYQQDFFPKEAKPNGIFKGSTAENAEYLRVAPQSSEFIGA
Chain of Alpha-bungarotoxin (Bungarus multicinctus) (P60615 whole entry, looked up): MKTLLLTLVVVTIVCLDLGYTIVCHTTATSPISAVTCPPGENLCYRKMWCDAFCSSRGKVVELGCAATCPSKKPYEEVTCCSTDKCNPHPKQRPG
Chain of Dickkopf-related protein 1 (Homo sapiens) (O94907 whole entry, looked up): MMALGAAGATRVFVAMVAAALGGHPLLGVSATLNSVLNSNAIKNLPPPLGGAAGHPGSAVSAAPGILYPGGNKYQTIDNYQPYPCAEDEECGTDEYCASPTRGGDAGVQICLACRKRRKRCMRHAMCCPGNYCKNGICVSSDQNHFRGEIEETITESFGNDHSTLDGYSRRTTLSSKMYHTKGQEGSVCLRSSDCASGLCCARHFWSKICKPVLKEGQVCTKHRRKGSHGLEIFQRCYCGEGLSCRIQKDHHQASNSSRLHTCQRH
Chain of Follistatin-related protein 3 (Homo sapiens) (O95633 whole entry, looked up): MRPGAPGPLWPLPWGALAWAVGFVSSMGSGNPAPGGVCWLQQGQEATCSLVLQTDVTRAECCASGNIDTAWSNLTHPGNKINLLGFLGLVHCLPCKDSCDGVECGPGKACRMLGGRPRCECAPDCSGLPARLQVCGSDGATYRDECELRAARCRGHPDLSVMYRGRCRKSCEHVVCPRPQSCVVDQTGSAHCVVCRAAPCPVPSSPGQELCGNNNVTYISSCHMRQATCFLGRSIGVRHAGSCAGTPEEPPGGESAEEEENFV

For `CC(C)(C)OC(=O)CC[C@]1(C(=O)NCc2ccccc2)N=C(c2ccc(OCCCO)cc2)O[C@H]1c1ccccc1`, the composite z-score in test [1] was 1.73; in test [2] it was -0.0749; in test [3], 0.574; in test [5], 0.686; in test [6], 1.24; in [7], 0.0167. Besides, the composite z-score in test [8] was -0.136; in test [9] it was -0.402; in test [10] it was -0.285; in test [11], 1.02; in test [13], -0.598; in [14], 1.91. The composite z-score in test [15] is 0.683; in [16], 0.257; in [17], 0.147; in test [18], -0.198; in test [19], 1.6; in [20] it was 1.53. Further, the z-score is 0.351 (inactive) in test [4] and -2.44 in test [12].
In the case of `O=C1O[C@@H](c2ccccc2)[C@@H](c2ccccc2)N2[C@@H](c3ccc(O)cc3)[C@]3(C(=O)Nc4ccccc43)[C@@H](C(=O)O)[C@H]12`, the composite z-score in [1] was 1.1; in test [2] it was 0.74; in test [3] it was 0.91; in test [5], -0.0962; in [6] it was 0.536; in [7] it was -0.111. Moreover, the composite z-score is -0.0238 in [8]; -0.465 in test [9]; 0.385 in test [10]; 1.02 in test [11]; -0.6 in [13]; 0.64 in test [14]. Moreover, the composite z-score is 0.212 in [15]; -0.174 in test [16]; -0.793 in test [17]; 0.0156 in test [18]; 0.98 in [19]; -0.0356 in [20]. The z-score in [4] was 0.451 (inactive); in test [12], -0.996.
For `CCc1cc2c(nc1CC)CCN(CCC(C)=NOC[C@@H](O)[C@H]1O[C@@H]3OC(C)(C)O[C@@H]3[C@H]1O)C2`, the composite z-score was 0.569 in [1]; -0.54 in test [2]; -0.32 in [3]; 0.123 in [5]; 0.175 in test [6]; 0.352 in test [7]. For the same molecule, the composite z-score was determined as 0.285 in [8]; 0.453 in test [9]; 0.963 in [10]; 0.176 in test [11]; 0.317 in test [13]; 1.68 in test [14]. Moreover, the composite z-score is 0.0363 in test [15]; -0.0607 in test [16]; -0.16 in test [17]; -0.238 in test [18]; 0.455 in [19]; 0.677 in test [20]. The values for the z-score in test [4] and in [12] were -0.173 (inactive) and -1.59, respectively.
Take `CC(CCC(=O)OC[C@H]1O[C@H](C#Cc2ccccc2)C=C[C@@H]1Oc1ccc(C)cc1)=NO[C@@H](C)c1cn([C@H](CO)Cc2ccccc2)nn1`: the composite z-score was 0.737 in test [1]; -0.406 in [2]; -0.52 in test [3]; 0.304 in [5]; -0.28 in test [6]; 0.313 in test [7]. Also, the composite z-score in [8] was 0.28; in test [9], 0.256; in [10], -0.146; in [11] it was 0.507; in test [13] it was 0.381; in [14], -0.329. Besides, the composite z-score in [15] is -0.385; in test [16], -0.152; in test [17], 0.108; in test [18] it was -0.12; in test [19], -0.0538; in test [20] it was 1.76. Also, the z-score is -1.62 (inactive) in [4] and -1.97 in [12].
On to `CO[C@@H]1COC(=O)CC=C[C@@H](C)COC(=O)[C@H](COCc2ccccc2)NC(=O)CC=C[C@H]1C`, for which the composite z-score is 1.49 in test [1]; -0.526 in test [2]; -1.31 in test [3]; 0.285 in test [5]; 0.19 in test [6]; 0.912 in test [7]. Besides, the composite z-score in [8] was 1.23; in test [9] it was 1.64; in [10], 1.63; in test [11], -0.956; in test [13], 1.02; in test [14] it was -0.838. Also, the composite z-score in test [15] is -1.28; in test [16], -0.0721; in test [17] it was 0.0278; in [18], -0.298; in test [19], 0.325; in [20] it was -0.397. The z-score in [4] is -0.912 (inactive); in [12], -0.151.
Consider `COc1ccccc1CN1C(=O)c2ccccc2[C@@]2(Cc3ccccc3N(C(C)C)C2=O)[C@@H]1c1ccc(CO)cc1`, for which the composite z-score was 0.139 in [1]; -0.119 in test [2]; 0.414 in test [3]; -0.194 in [5]; -0.467 in test [6]; -0.418 in test [7]. The composite z-score in test [8] was -0.119; in test [9], -0.39; in [10], 0.602; in test [11], -0.0853; in test [13], -0.88; in test [14], -0.37. Further, the composite z-score is -0.772 in test [15]; -0.12 in [16]; -0.0553 in test [17]; 0.005 in test [18]; -0.509 in [19]; 1.12 in test [20]. Moreover, the z-score is -0.938 (inactive) in [4] and -0.318 in test [12].
